Inconclusive results are not listed. Activity calls are given as the source filed them. Unless noted, cut-off not given; nearly all actives show AC50 up to about 26 µM.
Tests used:
[1] = growth inhibition of DIPG glioma cells, dose response, cell-based, SU-DIPG-XVII, MIPE5.0, CellTiter-Glo, qHTS (AID 1347060); conditions: SU-DIPG-XVII viability, CellTiter-Glo ATP luminescence;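 on AC50: cells exposed to compound for 48 hours before viability readout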
[2] = growth inhibition of DIPG glioma cells, dose response, cell-based, JHH-DIPG-1, MIPE4.0, CellTiter-Glo, qHTS (AID 1347062; cut-off not given, nearly all actives have AC50 up to about 27 µM;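 on AC50: cells exposed to compound for two days before readout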); conditions: JHH-DIPG-1 viability, CellTiter-Glo ATP luminescence
[3] = viability loss in pontine glioma line – cell-based, SU-DIPG-XXV, MIPE5.0, CellTiter-Glo, qHTS, dose response (AID 1347065); conditions: CellTiter-Glo ATP luminescence;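 further: cells exposed to compound for 48 hours before ATP readout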
[4] = SU-DIPG-VI glioma cell viability, MIPE4.0 library, CellTiter-Glo luminescence, qHTS (AID 1347066; cut-off not given, nearly all actives have AC50 up to about 30 µM;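 further: cells exposed to compound for 48 hours before readout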); conditions: CellTiter-Glo ATP luminescence
[5] = JHH-DIPG-1 glioma cell viability, MIPE5.0 library, CellTiter-Glo luminescence, qHTS (AID 1347067); conditions: JHH-DIPG-1 glioma viability, CellTiter-Glo ATP luminescence;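 further: cells exposed to compound for 48 hours before readout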
[6] = SU-DIPG-XXV glioma cell viability, MIPE5.0 library, qHTS (AID 1347068; cut-off not given, nearly all actives have IC50 up to about 30 µM;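 on IC50: cells exposed to compound for 48 hours before viability readout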)
[7] = modifiers of HSF1 nuclear foci, imaging, Selleck Cancer Library (AID 1347162; in the data active means plate-normalised HSF1 focus index below about 0.46); conditions: human cells, at 10 µM; SSMD: measured here: HSF1 foci SSMD mean; cell count: measured here: cell number; plate-normalised HSF1 focus index: stronger effect = lower value
[8] = growth inhibition of DIPG glioma cells, dose response, cell-based, SU-DIPG-XIII, MIPE5.0, CellTiter-Glo, qHTS (AID 1347064; cut-off not given, nearly all actives have AC50 up to about 23 µM;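 on AC50: cells exposed to compound for 48 hours before the viability read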); conditions: SU-DIPG-XIII viability, CellTiter-Glo ATP luminescence
[9] = sensitizers of A549 cells to miR-34 induction, primary screen, imaging, A549 dox-inducible miR-34, nuclei and caspase counts (AID 1347080;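 active means compounds whose cell count with miR-34 switched on is under 0.7 times the count with it off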); conditions: A549 miR-34 inducible, Hoechst nuclei count, 48 h
[10] = survival rescue of mitochondrial mutant cells in low glucose, primary screen, MELAS cybrids, Rieske KO mouse fibroblasts, CellTiter-Glo (AID 1508586;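 active means mean z-score across replicates of 1.96 or higher in either the MELAS or the Rieske mutant cell line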;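 further: z relative to plate mean and SD of compound and empty wells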)
[11] = ovarian cancer cell viability with rucaparib, profiling panel, oncology-focused library, rucaparib conditional (AID 1508598;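 active means normalized viability below 100% at a tested concentration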); conditions: patient-derived ovarian cancer cells, CellTiter-Glo viability, 144 h, stronger effect = lower value
[12] = stronger effect = lower value, cell number ratio, induced over uninduced
[13] = measured here: relative caspase fold change +Dox/-Dox
[14] = measured here: total cells with miR-34 induction, stronger effect = lower value
[15] = measured here: total cells without miR-34 induction
[16] = MELAS cybrid survival, CellTiter-Glo 48 h, stronger effect = higher value
[17] = Rieske KO mouse fibroblast survival, CellTiter-Glo 72 h

O=C1NC(=O)/C(=C/c2cccc(C(F)(F)F)c2)S1
inactive: outcome [1] | outcome [2] | outcome [3] | outcome [4] | outcome [5] | outcome [6]

CN(C)c1ccccc1CN1CCCN(Cc2ccccc2N(C)C)C1c1ccncc1
1.08: SSMD [7]
6990: cell count [7]
active: AC50 [1] 26300 nM | AC50 [2] 20900 nM
inactive: outcome [3] | outcome [4] | outcome [6] | plate-normalised HSF1 focus index [7] 1.07

Cc1cc(-c2ncc(CC(=O)Nc3ccc(-c4cnccn4)cn3)cc2C)ccn1
6130: cell count [9, 14]
inactive: outcome [1] | outcome [2] | outcome [8] | outcome [4] | outcome [6] | fold change [9, 12] 0.911 | z-score [10, 16] -0.348
6730: cell count [9, 15]
0.85: z-score [10, 17]
0.406: fold change [9, 13]

CC[C@]12C=CCN3CC[C@@]4(c5cc([C@@]6(C(=O)OC)C[C@H]7C[C@@H](C(C)(F)F)CN(Cc8c6[nH]c6ccccc86)C7)c(OC)cc5N(C)[C@H]4[C@@](O)(C(=O)OC)[C@@H]1OC(C)=O)[C@@H]32
active: AC50 [1] 78.3 nM | AC50 [2] 469 nM | AC50 [8] 1750 nM | AC50 [3] 111 nM | AC50 [4] 8330 nM | AC50 [5] 312 nM | IC50 [6] 350 nM

O=C(O)CCNc1cc(N2CCc3ccccc3CC2)nc(-c2ccccn2)n1
inactive: outcome [1] | outcome [2] | outcome [8] | outcome [3] | outcome [4] | outcome [5] | outcome [6]

C[C@@H]1CN(Cc2ccc(F)cc2)[C@@H](C)CN1C(=O)c1cc2c(C(=O)C(=O)N(C)C)cn(C)c2cc1Cl
inactive: outcome [1] | outcome [2] | outcome [8] | outcome [6]

CN(C(=O)c1ccc(F)cc1C(F)(F)F)C1CCN(c2nnc(-c3ccnn3C)c3ccccc23)CC1
inactive: outcome [1] | outcome [2] | outcome [8] | outcome [3] | outcome [4] | outcome [5] | outcome [6]

COCCOc1ccc2c(c1)ncn2-c1ccc2cccc(N3CCC(N)CC3)c2n1
1460: cell count [9, 14]
-2.41: z-score [10, 17]
1320: cell count [9, 15]
active: AC50 [1] 11800 nM | AC50 [2] 9350 nM | AC50 [8] 9340 nM | AC50 [3] 11800 nM | IC50 [6] 18600 nM
inactive: fold change [9, 12] 1.1 | z-score [10, 16] 0.564
0.953: fold change [9, 13]

COc1ccc(S(=O)(=O)Nc2cccnc2Nc2ccc(O)cc2)cc1
7150: cell count [7]
962: cell count [9, 15]
active: AC50 [1] 263 nM | AC50 [2] 166 nM | AC50 [8] 468 nM | AC50 [5] 468 nM | IC50 [6] 10500 nM
0.79: fold change [9, 13]
1.94: SSMD [7]
-0.295: z-score [10, 17]
inactive: fold change [9, 12] 1.24 | plate-normalised HSF1 focus index [7] 1.07 | z-score [10, 16] 0.679 | viability ([11]; at 0.000305 µM, OCI-C5x cells, with rucaparib 10 µM, 100% = cells with rucaparib alone) 111% | viability ([11]; at 0.000305 µM, OCI-C5x cells, without rucaparib) 122% | viability ([11]; at 0.000305 µM, OCI-P5x cells, with rucaparib 20 µM, 100% = cells with rucaparib alone) 117% | viability ([11]; at 0.000305 µM, OCI-P5x cells, without rucaparib) 128% | viability ([11]; at 0.00122 µM, OCI-C5x cells, with rucaparib 10 µM, 100% = cells with rucaparib alone) 119% | viability ([11]; at 0.00122 µM, OCI-C5x cells, without rucaparib) 133% | viability ([11]; at 0.00122 µM, OCI-P5x cells, with rucaparib 20 µM, 100% = cells with rucaparib alone) 118% | viability ([11]; at 0.00122 µM, OCI-P5x cells, without rucaparib) 119% | viability ([11]; at 0.00488 µM, OCI-C5x cells, with rucaparib 10 µM, 100% = cells with rucaparib alone) 119% | viability ([11]; at 0.00488 µM, OCI-C5x cells, without rucaparib) 133% | viability ([11]; at 0.00488 µM, OCI-P5x cells, with rucaparib 20 µM, 100% = cells with rucaparib alone) 112% | viability ([11]; at 0.00488 µM, OCI-P5x cells, without rucaparib) 121% | viability ([11]; at 0.0195 µM, OCI-C5x cells, with rucaparib 10 µM, 100% = cells with rucaparib alone) 113% | viability ([11]; at 0.0195 µM, OCI-C5x cells, without rucaparib) 128% | viability ([11]; at 0.0195 µM, OCI-P5x cells, with rucaparib 20 µM, 100% = cells with rucaparib alone) 108% | viability ([11]; at 0.0195 µM, OCI-P5x cells, without rucaparib) 122%
1190: cell count [9, 14]
